Screening results as filed in PubChem BioAssay.
Most compounds without a hit are left out; they make up all but 8.1% or so of the library.
Shh pathway inh = Sonic Hedgehog pathway inhibition; inhibition, % (concentration not given with the values); 2.1% of 22,000 active; Shh-LIGHT2 Gli-luciferase reporter, 30 h;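 active means mean inhibition across valid replicates above about 65%, limit read from the data; inconclusive means mean under the limit, yet half or more replicates past it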;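 further: pathway switched on by Shh-conditioned medium diluted 1 in 25 in low serum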
NOMO-1 viab = STK33 inhibitor candidate reducing NOMO-1 cell viability | NOMO-1 AML viability, CellTiter-Glo luminescence, 72 h | inhibition, % (concentration not given with the values) | 7.5% of 37,000 active | AID 2330; in the data active means inhibition above about 80%; inconclusive means no clear call, values can overlap the other calls
MITF inhib = MITF inhibition | TRPM1 promoter luciferase, luminescence, 24 h | inhibition, % (test concentration not listed) | 0.28% of 37,000 active; in the data active means inhibition above about 85%; inconclusive means no clear call, values can overlap the other calls; inactive means below about 68%;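 further: human melanocyte line stably carrying TRPM1 promoter luciferase reporter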
Of the large screens only hits and unclear results are named; the others gave an inactive call.

C[C@@H]1CN([C@H](C)CO)C(=O)c2cc(NC(=O)Cc3cn(C)c4ccccc34)ccc2O[C@H]1CN(C)Cc1ccc(C(F)(F)F)cc1	none (no result: Shh pathway inh)
CSc1nnc(-c2ccccc2)n1-c1ccccc1	none
C[C@H]1CN([C@@H](C)CO)C(=O)c2cc(NS(=O)(=O)c3ccc(F)cc3)ccc2O[C@@H]1CN(C)Cc1ccc(C(F)(F)F)cc1	none
O=C(COc1ccc(Cl)cc1Cl)Nc1ccccc1CO	none (no result: Shh pathway inh)
CC1(C)CC[C@@]2(C(=O)O[C@@H]3O[C@H](CO)[C@@H](O)[C@H](O)[C@H]3O)C(C1)C1=CCC3[C@@]4(C)CC[C@@H](O[C@@H]5O[C@H](C(=O)O)[C@@H](O[C@@H]6OC[C@@H](O)[C@H](O)[C@H]6O)[C@H](O)[C@H]5O)C(C)(C)C4CC[C@@]3(C)[C@]1(C)C[C@H]2O (stereo not given in full)	none
Cc1cc(C)nc(NS(=O)(=O)c2ccc(Nc3nc(-c4ccc(O)cc4)cs3)cc2)n1	none (no result: Shh pathway inh)
CC1(C)CC[C@]2(C(=O)OC3OC(CO)C(O)C(O)C3O)CC[C@]3(C)C(=CCC4[C@@]5(C)CC[C@H](OC6OC(C(=O)O)C(O)C(O)C6O)C(CO)(CO)C5CC[C@]43C)[C@@H]2C1 (stereo not given in full)	NOMO-1 viab 120
C[C@H](CO)N1C[C@H](C)[C@H](CN(C)S(=O)(=O)c2ccc(Cl)cc2)Oc2c(NC(=O)c3ccc(-c4nccs4)cc3)cccc2C1=O	Shh pathway inh 95, NOMO-1 viab 84
CC(C)(C)c1cc(-c2cccs2)c(C#N)c(SCC(=O)Oc2ccccc2)n1	Shh pathway inh 65
CC(=O)c1ccccc1OC(=O)CCN1C(=O)C2C3c4ccccc4C(c4ccccc43)C2C1=O (stereo not given)	none (no result: Shh pathway inh)
CN1CCN(C(=O)CN(c2cccc3ccccc23)S(C)(=O)=O)CC1	none (no result: Shh pathway inh)
CCn1cc(C(C)NC(=S)Nc2ccc(OC)cc2OC)c(C)n1 (stereo not given)	none (no result: Shh pathway inh)
C[C@@H]1CN([C@@H](C)CO)C(=O)c2cccc(NC(=O)c3ccc(-c4nccs4)cc3)c2O[C@H]1CN(C)Cc1ccc2c(c1)OCO2	NOMO-1 viab 103
C[C@@H]1CCCCO[C@@H](CN(C)Cc2ccc(C(F)(F)F)cc2)[C@@H](C)CN([C@H](C)CO)C(=O)c2cc(NS(=O)(=O)c3ccccc3)ccc2O1	NOMO-1 viab inconclusive (no result: Shh pathway inh)
C[C@H](CO)N1C[C@H](C)[C@@H](CN(C)Cc2ccc(C(=O)O)cc2)Oc2c(NC(=O)Nc3ccc(F)cc3)cccc2C1=O	none (no result: Shh pathway inh)
O=C1C(=O)N(Cc2ccc(Cl)c(Cl)c2)c2ccccc21	NOMO-1 viab 97
C[C@H]1CN([C@@H](C)CO)C(=O)c2cc(NC(=O)Nc3ccccc3)ccc2O[C@@H]1CN(C)Cc1ccccc1	none (no result: Shh pathway inh)
C[C@H]1CN([C@@H](C)CO)C(=O)c2cc(NC(=O)Nc3ccccc3)ccc2O[C@H]1CN(C)Cc1ccc2c(c1)OCO2	NOMO-1 viab 92.0 (no result: Shh pathway inh)
O=C(O)c1ccccc1Sc1ccccc1S(=O)(=O)NC12CC3CC(CC(C3)C1)C2	none
CS(=O)(=O)N(CC(=O)Nc1ccc(Br)cc1)c1ccc(Cl)c(C(F)(F)F)c1	none (no result: Shh pathway inh)
Cc1ccc(-c2nc3cc(Cl)ccc3o2)cc1NC(=O)COc1ccccc1[N+](=O)[O-]	none (no result: Shh pathway inh)
COc1ccc(NC(=O)Nc2ccc3c(c2)C(=O)N([C@@H](C)CO)C[C@@H](C)[C@@H](CN(C)Cc2ccc(C(F)(F)F)cc2)O3)cc1	NOMO-1 viab inconclusive (no result: Shh pathway inh)
O=C(CSc1nc2ccccc2c(=O)n1-c1ccc(Cl)cc1)Nc1ccc(Cl)cc1Cl	none (no result: Shh pathway inh)
O=C(N[C@H](COC(=O)[C@H](Cc1ccccc1)NC(=O)c1ccccc1)Cc1ccccc1)c1ccccc1	NOMO-1 viab inconclusive
COc1ccc(NC(=O)Nc2ccc3c(c2)CC(=O)N([C@H](C)CO)C[C@@H](C)[C@@H](CN(C)Cc2ccc(Cl)c(Cl)c2)O3)cc1	NOMO-1 viab 115
CCS(=O)(=O)Nc1cccc(C(=O)CC2(O)C(=O)Nc3ccccc32)c1 (stereo not given)	none
Cc1cc(C(=O)CSc2ncnc3sc4c(c23)CCCC4)c(C)n1Cc1ccco1	Shh pathway inh inconclusive
Cc1noc(C)c1NC(=O)Nc1cccc2c1O[C@H](CN(C)Cc1ccc(-c3ccccc3)cc1)[C@@H](C)CN([C@H](C)CO)C2=O	NOMO-1 viab 111
Cc1cc(Br)c(NC(=O)CSc2nc3ccccc3[nH]2)cc1C	none (no result: Shh pathway inh)
C[C@H]1CN([C@@H](C)CO)C(=O)Cc2cc(NC(=O)Nc3ccccc3)ccc2O[C@@H]1CN(C)Cc1ccc(C(F)(F)F)cc1	none
O=C(Cc1ccccc1[N+](=O)[O-])Nc1cc(Cl)ccc1Oc1ccccc1	none (no result: Shh pathway inh)
CCCOc1ccc(Oc2nc(NCC)nc(OC)n2)nn1	none (no result: Shh pathway inh)
O=C(/C=C/c1ccccc1)OC[C@H]1O[C@@H](O[C@@H]2CC(C(=O)O)=C[C@@H](O)[C@H]2O)[C@H](O)[C@@H](O)[C@@H]1O	none (no result: NOMO-1 viab, MITF inhib)
S=c1nc(C23CC4CC(CC(C4)C2)C3)[nH][nH]1	none
CCn1ncc(C2=NOC(C(=O)Nc3ccc(Cl)c(Cl)c3)C2)c1C (stereo not given)	none (no result: Shh pathway inh)
C[C@@H]1CN([C@H](C)CO)C(=O)c2cc(NC(=O)Cc3cn(C)c4ccccc34)ccc2O[C@@H]1CN(C)Cc1ccc(Oc2ccccc2)cc1	Shh pathway inh inconclusive, NOMO-1 viab 108
Cc1cc(C)nc(SCC(=O)N2c3ccccc3Sc3ccccc32)n1	none (no result: Shh pathway inh)
C[C@@H]1CN([C@@H](C)CO)C(=O)c2cccc(NC(=O)Nc3ccc(F)cc3)c2O[C@H]1CN(C)Cc1ccc(C(=O)Nc2ccccc2N)cc1	NOMO-1 viab 125 (no result: Shh pathway inh)
C[C@H](CO)N1C[C@H](C)[C@@H](CN(C)Cc2ccc(-c3ccccc3)cc2)Oc2c(NC(=O)Nc3ccc(F)cc3)cccc2C1=O	none
CCC(=O)c1ccc2c(c1)N(CC(C)N(C)C)c1ccccc1S2 (stereo not given)	NOMO-1 viab 84.5
COc1cc(C2C3=C(CC(C)(C)CC3=O)Nc3ncnn32)ccc1OCC(=O)N1CCOCC1 (stereo not given)	none (no result: Shh pathway inh)
Cc1cc(C)n2nc(SCC(=O)Nc3cccc([N+](=O)[O-])c3)nc2n1	none (no result: Shh pathway inh)
CCOC(=O)CSc1nc(Nc2ccc(OC)cc2)c2cnc(N(CC)CC)nc2n1	NOMO-1 viab 120
C[C@@H]1CN([C@@H](C)CO)C(=O)c2cccc(NC(=O)Nc3ccc(C(F)(F)F)cc3)c2O[C@H]1CN(C)CC1CC1	NOMO-1 viab 83
O=C(O)c1c2c(nc3ccccc13)CCC(c1ccccc1)C2 (stereo not given)	none (no result: Shh pathway inh)
CC(=O)c1ccc(NC(=O)CSc2nnc(C34CC5CC(CC(C5)C3)C4)n2C)cc1	none (no result: Shh pathway inh)
COc1ccc(C2C3CCc4ccccc4C3=NN2C(=O)c2cccs2)cc1 (stereo not given)	none
O=C(COc1cccc(NC(=O)c2ccc([N+](=O)[O-])cc2)c1)c1ccc(Br)cc1	none (no result: Shh pathway inh)
CCc1ccccc1OCC(=O)Nc1sc2c(c1C(N)=O)CCCC2	none (no result: Shh pathway inh)
COc1cccc(S(=O)(=O)NCc2ccc(C(=O)O)cc2)c1	none (no result: Shh pathway inh)
COc1cccc2cc(C(=O)CC3(O)C(=O)N(Cc4ccccc4)c4ccc(Br)cc43)c(=O)oc12 (stereo not given)	NOMO-1 viab 127 (no result: Shh pathway inh)
O=C(CSc1nnc(-c2ccccc2Cl)n1-c1ccccc1)Nc1ccccc1Cl	none (no result: Shh pathway inh)
COc1cc(NC(=O)COc2cccc(C)c2C)ccc1-c1cc2ccccc2oc1=O	NOMO-1 viab 131 (no result: Shh pathway inh)
CCOc1ccc(NC(=O)Cn2cnc3scc(-c4ccc(C)cc4)c3c2=O)cc1	none (no result: Shh pathway inh)
C[C@@H]1CN([C@@H](C)CO)C(=O)c2cccc(NC(=O)Nc3ccccc3)c2O[C@@H]1CN(C)C(=O)Nc1cccc2ccccc12	Shh pathway inh inconclusive, NOMO-1 viab 106
CC(=O)c1ccc(NC(=O)CSc2nnc(N)s2)cc1	none (no result: Shh pathway inh)
N#CCCCN1C(=O)C(O)(CC(=O)c2ccc3c(c2)OCCO3)c2ccccc21 (stereo not given)	none (no result: Shh pathway inh)
COC(=O)c1c(NC(=O)CC2Nc3cccc4cccc(c34)NC2=O)sc(C)c1C (stereo not given)	none (no result: Shh pathway inh)
C=CCSc1c2c(c(C#N)c3nc4ccccc4n13)CCC2	none
O=C(O)CCC(=O)c1ccc(-c2ccccc2)cc1	none
CCc1cccc(C)c1NC(=O)CNS(=O)(=O)c1ccc(Cl)cc1	none (no result: Shh pathway inh)
COc1ccc2c(C)nc(Nc3nc(C)cc(=O)[nH]3)nc2c1	NOMO-1 viab 116.9 (no result: Shh pathway inh)
Cc1ccc(S(=O)(=O)NC(C)C(=O)Nc2ccc(I)cc2)cc1 (stereo not given)	none (no result: Shh pathway inh)
COCc1cc(O)c(O)c(O)c1-c1c(COC)cc(O)c(O)c1O	NOMO-1 viab 97
CC1(C)CC[C@]2(C(=O)O)CC[C@]3(C)C(=CCC4[C@@]5(C)CC[C@H](O[C@@H]6OC[C@H](O)[C@H](O)[C@H]6O)[C@@](C)(CO)C5CC[C@]43C)C2C1 (stereo not given in full)	Shh pathway inh 79, NOMO-1 viab 120
COc1cc(NC(=O)COc2cccc(C)c2C)ccc1NC(=O)c1ccccc1Cl	none (no result: Shh pathway inh)
